Screens (PubChem)
SENP8 block-1: inhibitors of human SENP8 protease; purified SENP8, Z-RLRGG-aminoluciferin cleavage, luminescence; 330,000 tested, 1.2% active; inhibition, % at 10 µM; Q96LD8; in the data active = inhibition above about 50%
SENP7 block: SENP7 protease inhibition; Q9BQF6; recombinant SENP7, Z-RLRGG-aminoluciferin luminescence, 40 min; inhibition, % at 5 µM; 330,000 tested, 1.5% active; AID 434973;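 active = inhibition above about 50% at the single test dose, limit read from the data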
Target sequence (Q9BQF6 706-1050 limits assumed): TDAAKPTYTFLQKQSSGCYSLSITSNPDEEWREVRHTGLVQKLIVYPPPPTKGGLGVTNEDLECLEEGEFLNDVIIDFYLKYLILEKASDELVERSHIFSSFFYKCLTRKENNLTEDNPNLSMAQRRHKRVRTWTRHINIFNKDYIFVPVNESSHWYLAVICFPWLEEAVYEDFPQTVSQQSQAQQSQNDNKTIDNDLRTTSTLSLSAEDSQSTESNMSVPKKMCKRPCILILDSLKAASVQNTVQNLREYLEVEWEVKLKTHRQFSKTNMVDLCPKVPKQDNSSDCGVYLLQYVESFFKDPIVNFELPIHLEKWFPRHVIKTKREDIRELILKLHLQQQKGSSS
SENP8 block-2: inhibitors of human SENP8 protease | Q96LD8 | 360,000 tested, 0.64% active | recombinant SENP8, Nedd8 substrate fluorescence | inhibition, % at 20 µM; in the data active = inhibition mostly above about 40%, no sharp cut-off; inactive = mostly below about 27%
Platelet DG rel: platelet dense granule release activity; 300,000 tested, 0.22% active; inhibition, %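 (compounds screened at 7.5 µM in platelet-rich plasma)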; human platelet-rich plasma, SFLLRN dense granule ATP release, luminescence;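 active = mean replicate score, as percent of positive control, at or above 50; inconclusive = mean below 50 but at least one replicate at or above 50; inactive = mean and every replicate below 50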
SENP6 inh: SENP6 protease inhibition; Recombinant SENP6 catalytic domain, aminoluciferin luminescence; Q9GZR1; 330,000 tested, 1.8% active; inhibition, % at 10 µM;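 active = inhibition above about 50% at the single tested dose, limit read from the data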
SENP8 conf: confirmation of human SENP8 protease inhibitors; shares compounds with SENP7 block; 6,200 tested, 40% active; AID 488912; inhibition, % at 12.5 µM; Recombinant SENP8, Z-RLRGG-aminoluciferin luminescence, 60 min;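 active = mean inhibition across replicates above about 50%, limit read from the data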
SENP6 conf: confirmation of human SENP6 protease inhibitors. AID 488915. 6,200 tested, 58% active. recombinant SENP6, Z-RLRGG-aminoluciferin luminescence. inhibition, % at 12.5 µM. shares compounds with SENP7 block
SENP7 conf: human SENP7 inhibition, confirmed. recombinant SENP7, Z-RLRGG-aminoluciferin luminescence, 40 min. shares compounds with SENP7 block. inhibition, % at 12.5 µM. AID 488917. 6,200 tested, 69% active
Casp3 select: caspase-3 inhibition (SENP selectivity assay); purified caspase-3, Z-DEVD-aminoluciferin luminescence, 60 min; inhibition, % at 12.5 µM; shares compounds with SENP7 block; 6,200 tested, 60% active;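 active = mean inhibition above about 50%, limit read from the data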
Target sequence (P42574 28-227 limits assumed): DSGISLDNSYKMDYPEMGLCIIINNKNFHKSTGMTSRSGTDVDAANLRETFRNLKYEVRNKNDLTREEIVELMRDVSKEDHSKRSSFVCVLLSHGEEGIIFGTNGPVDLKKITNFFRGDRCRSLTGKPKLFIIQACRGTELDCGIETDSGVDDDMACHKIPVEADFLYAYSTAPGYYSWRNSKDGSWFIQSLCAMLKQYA
Luc interf: interferes with luciferase luminescence in SENP counter-screen; shares compounds with SENP7 block; Pre-incubated SENP8/Z-RLRGG-aminoluciferin, luciferase luminescence interference; inhibition, % at 12.5 µM; 6,200 tested, 39% active; AID 488919;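 active = mean inhibition above about 50% when retested at one dose, limit read from the data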
Hits are given with their value; - = inactive; ? = inconclusive; . = no result shown. In the library only some 2.4% were active in any assay of this set; here they are far more common.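 The calls were made as follows, unless noted: active = mean inhibition above about 50% in the one-dose retest (limit read from the data); inactive = the rest.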

SMILES | SENP8 block-1 | SENP7 block | SENP8 block-2 | Platelet DG rel | SENP6 inh | SENP8 conf | SENP6 conf | SENP7 conf | Casp3 select | Luc interf
Clc1ccc(-c2csc(-c3ccno3)n2)cc1 | - | 58 | - | - | - | - | - | - | - | -
Cc1ccc2nc(NC(=O)c3ccccn3)sc2c1 | 95 | 96 | - | - | 96 | 58 | 81 | 93 | 84 | -
CC1CC(C)CN(CCCNC(=O)c2ccc3c(c2)NC(=O)CS3)C1 (configuration not stated) | - | - | - | - | - | . | . | . | . | .
CNc1ncc(Cc2ccccc2)s1 | - | - | - | - | - | . | . | . | . | .
CCCc1cc(=O)[nH]c(SCC(=O)c2ccc3c(c2)NC(=O)CO3)n1 | - | - | - | - | 98 | - | - | - | - | -
COc1ccc2c(c1)CC/C(=C\Nc1ccc3c(c1)OCO3)C2=O | 61.1 | 53.7 | - | - | 60.9 | - | 59.6 | - | - | -
O=[N+]([O-])c1ccc(C=NNC(=S)Nc2ccc(F)cc2)cc1 | . | . | - | . | . | . | . | . | . | .
CCOC(=O)COn1c(-c2cccc(Cl)c2)nc2ccc([N+](=O)[O-])cc21 | 87 | 90 | - | - | 94 | 81 | 81 | 92 | 65 | 69
COc1ccc(-c2nc(CS(=O)CC(=O)NC(C)CCc3ccccc3)c(C)o2)cc1OC (configuration not stated) | - | - | - | - | - | . | . | . | . | .
Cc1ccc(/C=N/N2CCN(c3ccccn3)CC2)cc1 | - | - | - | - | - | . | . | . | . | .
Clc1ccc(-c2cc(CSc3ccccc3)on2)cc1 | - | - | - | - | - | . | . | . | . | .
CN(C)c1ccc(/C=N/NC(=O)c2nonc2N)cc1[N+](=O)[O-] | - | 55 | - | - | - | - | - | 76 | 75 | 59
O=C(NNC(=O)C12CC3CC(CC(C3)C1)C2)c1ccccc1[N+](=O)[O-] | - | - | - | - | - | . | . | . | . | .
c1csc(-c2nnc(-c3ccc(N4CCOCC4)cc3)o2)c1 | - | 52 | - | - | 59 | - | - | - | - | -
C/C(=N\OC(=O)NC(C)C)c1sc(-c2ccc(Cl)cc2)nc1C | - | 59 | - | - | - | 53 | 60 | 84 | 74 | 51
O=[N+]([O-])c1ccc(N=Nc2ccc(O)cc2O)cc1 | 96 | 98 | - | ? | 97 | 100 | 101 | 104 | 99 | 99
COc1ccc(C2=C(c3ccccc3)OC(OC)c3cc(F)ccc32)cn1 (configuration not stated) | . | . | - | . | . | . | . | . | . | .
COc1cccc(/C=C/c2ccc3cccc(O)c3n2)c1 | 88.6 | 91.8 | - | - | 92.8 | 91.9 | 95.0 | 102.4 | 89.7 | 65.5
COc1cccc(N2CN(CCc3ccccc3)CNC2=S)c1 | - | - | - | . | - | . | . | . | . | .
COCCn1c(N)c(C#N)c2nc3ccccc3nc21 | - | - | - | - | - | . | . | . | . | .
COc1ccc(/C=C/c2noc(-c3ccccc3O)n2)cc1 | 88 | 88 | - | - | 89 | 57 | - | 62 | 53 | -
NC(=O)c1ccccc1N/C=C/C(=O)c1ccccc1 | 88 | 91 | - | - | 94 | 87 | 95 | 102 | 96 | 81
CC(=O)c1sc(NC(=O)c2cccnc2Cl)nc1C | - | - | - | - | - | . | . | . | . | .
C(/C=C/c1ccccc1)=N/N1CCN(c2ccccc2)CC1 | - | 61 | - | - | - | - | - | - | - | -
N#C/C(=C\c1cccs1)C(=O)Nc1ccccn1 | - | 64 | - | - | 59 | - | - | 83 | 71 | -
SMILES | SENP8 block-1 | SENP7 block | SENP8 block-2 | Platelet DG rel | SENP6 inh | SENP8 conf | SENP6 conf | SENP7 conf | Casp3 select | Luc interf
COc1ccc(C(c2nnnn2CCc2ccccc2)N2CCN(C3CCCC3)CC2)cc1 (configuration not stated) | - | - | - | - | - | . | . | . | . | .
Cc1ccccc1NC(=O)c1cc2ccccn2n1 | 61.7 | 66.8 | - | - | - | 71.9 | 70.2 | 88.9 | 86.8 | 73.5
O=C1c2ccccc2C(=O)N1CCOc1ccccc1Cl | - | 59.0 | - | - | 51.5 | - | - | 78.4 | - | 56.5
COc1ccc2nc(NC(=O)c3ccccc3-c3ccccc3C(=O)O)sc2c1 | - | - | - | - | - | . | . | . | . | .
COc1ccc(N=CC2=C(O)c3ccccc3C2=O)cc1 | 93 | 99 | 46 | 59 | 95 | - | 67 | - | 89 | -
CCOc1cc(OCC)cc(C(=O)NCc2ccco2)c1 | - | - | - | - | - | . | . | . | . | .
CCn1nc([N+](=O)[O-])c(C(C#N)c2nc3cc(C(F)(F)F)ccc3s2)c(Cl)c1=O (configuration not stated) | - | - | - | - | - | . | . | . | . | .
CCOc1ccc(CCNC(=O)C2CC(=O)N(c3ccc4c(c3)OCCO4)C2)cc1OCC (configuration not stated) | - | - | - | - | - | . | . | . | . | .
c1ccc(-c2nc3ccccc3[nH]2)nc1 | - | 75 | - | - | 69 | 61 | 60 | 88 | 90 | 70
CCOC(=O)C1=CCN(S(=O)(=O)c2ccccc2F)C1c1cccc(Cl)c1 (configuration not stated) | . | . | - | . | . | . | . | . | . | .
O=C(Nc1nc2cc3c(cc2s1)OCCO3)c1ccco1 | 96 | 100 | - | - | 97 | 97 | 98 | 102 | 97 | 96
O=C(Nc1ccc(-c2nc3ccccc3[nH]2)cc1)C1CCCO1 (configuration not stated) | 88 | 93 | - | 87 | 87 | 92 | 92 | 99 | 96 | 79
CC(SCC(=O)Nc1ccccc1)c1nc2ccccc2c(=O)[nH]1 (configuration not stated) | - | - | - | - | - | . | . | . | . | .
Cc1cccc(N=Nc2c(N)n[nH]c2N)c1 | - | - | - | - | - | . | . | . | . | .
Cc1ccc(N=C2NC(=O)CS2)cc1C | - | - | - | - | - | . | . | . | . | .
COc1cccc(/C=N/NC(=O)CNC(=O)C(c2ccccc2)c2ccccc2)c1O | - | - | - | - | 52 | - | - | 63 | 59 | -
Cc1ccc(NC(=O)CN2C(=O)NC(C)(C3CC3)C2=O)cc1S(=O)(=O)N1CCCCC1 (configuration not stated) | - | - | - | . | - | . | . | . | . | .
NC1=NC(=O)/C(=C\c2cccs2)S1 | - | - | - | - | - | . | . | . | . | .
C/C(CC(=O)Nc1cccc2c1CCCC2)=N\NC=O | - | - | - | - | - | . | . | . | . | .
COc1ccc(/C=C/c2ccc3cccc(O)c3n2)cc1Br | - | 62.6 | - | - | - | - | - | - | - | -
N#CC(=C1CCCC1)c1nc(-c2cc3ccccc3oc2=O)cs1 | - | - | - | - | - | . | . | . | . | .
N/C(=N\OC(=O)c1ccccc1[N+](=O)[O-])c1ccccn1 | - | 61 | - | - | 54 | 65 | 61 | - | 86 | 66
N#Cc1ccc(Oc2ccc(-c3nc4ccccc4nc3-c3ccccc3)cc2)cc1C#N | - | - | - | - | - | . | . | . | . | .
CCOC(=O)c1c(C)nc2c(c1-c1cc(OC)ccc1OC)C(=O)c1ccccc1-2 | - | - | - | - | - | . | . | . | . | .
O=C1CC(/C=C/c2ccccc2)=Nc2ccccc2N1 | - | - | - | - | 67 | - | - | 56 | - | -
